# Results reported in PubChem BioAssay AID1159580 (chemical genetic matrix, 2015).
# The campaign covered roughly 5,500 compounds. About 2,000 (36%) were called active. Not shown: some 18% with an inconclusive outcome. This is one part of the list. Values without a mark were called inactive. No stated cut-off is given here; in the data, active means normalized growth mostly below about 0.91 (no sharp cut-off); inconclusive means no clear call, values can overlap the other calls; inactive means mostly above about 0.92.
# Assay: chemical genetic growth profiling, strain panel (AID 1159580);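 further: tested at 20 µM; growth read once vehicle control cultures reached saturation at 30 °C; 1 = growth at the plate median or of vehicle wells; lower values mean less growth of the strain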
# Conditions: growth OD
# [1] = S. cerevisiae deletion strains, locus YAL013W, strain DEP1, active compounds read low
# [2] = S. cerevisiae deletion strains, locus YBR229C, strain ROT2, active compounds read low
# [3] = S. cerevisiae deletion strains, locus YDL101C, strain DUN1, active compounds read low
# [4] = S. cerevisiae deletion strains, locus YDR150W, strain NUM1, active compounds read low
# [5] = S. cerevisiae deletion strains, locus YEL061C, strain CIN8, active compounds read low
# [6] = S. cerevisiae deletion strains, locus YGR078C, strain PAC10, active compounds read low
# [7] = S. cerevisiae deletion strains, locus YHR030C, strain SLT2, active compounds read low
# [8] = S. cerevisiae deletion strains, locus YJR043C, strain POL32, active compounds read low
# [9] = S. cerevisiae deletion strains, locus YJR075W, strain HOC1, active compounds read low
# [10] = S. cerevisiae deletion strains, locus YLR039C, strain RIC1, active compounds read low
# [11] = S. cerevisiae deletion strains, locus YLR262C, strain YPT6, active compounds read low
# [12] = S. cerevisiae deletion strains, locus YMR263W, strain SAP30, active compounds read low
# [13] = S. cerevisiae deletion strains, locus YMR307W, strain GAS1, active compounds read low
# [14] = S. cerevisiae deletion strains, locus YNL128W, strain TEP1, active compounds read low
# [15] = S. cerevisiae deletion strains, locus YNL153C, strain GIM3, active compounds read low
# [16] = S. cerevisiae deletion strains, locus YNL322C, strain KRE1, active compounds read low
# [17] = S. cerevisiae deletion strains, locus YOL006C, strain TOP1, active compounds read low
# [18] = S. cerevisiae deletion strains, locus YPL055C, strain LGE1, active compounds read low
# [19] = S. cerevisiae deletion strains, locus YPL241C, strain CIN2, active compounds read low
# [20] = S. cerevisiae strains, strain wild type, active compounds read low
# [21] = S. cerevisiae deletion strains, locus YAL040C, strain CLN3, active compounds read low
# [22] = S. cerevisiae deletion strains, locus YCL061C, strain MRC1 (second series), active compounds read low
# [23] = S. cerevisiae deletion strains, locus YDR363W, strain ESC2, active compounds read low
# [24] = S. cerevisiae deletion strains, locus YER002W, strain NOP16, active compounds read low
# [25] = S. cerevisiae deletion strains, locus YNL175C, strain NOP13, active compounds read low
# [26] = S. cerevisiae deletion strains, locus YNL197C, strain WHI3, active compounds read low
# [27] = S. cerevisiae deletion strains, locus YNL224C, strain SQS1, active compounds read low
# [28] = S. cerevisiae deletion strains, locus YOR083W, strain WHI5 (second series), active compounds read low
smiles,measurement,setting,value
COC(=O)CCC(=O)O[C@H]1CCC2(C)C(CCC3C2C(=O)[C@@H](O)C2(C)C3CC3OC4(CCC(C)CO4)[C@@H](C)C32)C1 (stereo partly drawn),normalized growth,[1],0.991
same,normalized growth,"S. cerevisiae deletion strains, locus YBR021W, strain FUR4, active compounds read low",1.01
same,normalized growth,[2],1.01
same,normalized growth,"S. cerevisiae deletion strains, locus YCL029C, strain bik1, active compounds read low",0.997
same,normalized growth,"S. cerevisiae deletion strains, locus YDL035C, strain GPR1, active compounds read low",0.993
same,normalized growth,"S. cerevisiae deletion strains, locus YDL074C, strain BRE1, active compounds read low",0.997
same,normalized growth,[3],1.02
same,normalized growth,"S. cerevisiae deletion strains, locus YDL134C, strain PPH21, active compounds read low",1
same,normalized growth,"S. cerevisiae deletion strains, locus YDL185W, strain tfp1, active compounds read low",0.996
same,normalized growth,"S. cerevisiae deletion strains, locus YDL192W, strain arf1, active compounds read low",1
same,normalized growth,"S. cerevisiae deletion strains, locus YDR101C, strain arx1, active compounds read low",0.997
same,normalized growth,[4],1
same,normalized growth,"S. cerevisiae deletion strains, locus YDR162C, strain NBP2, active compounds read low",1
same,normalized growth,"S. cerevisiae deletion strains, locus YDR318W, strain mcm21, active compounds read low",0.996
same,normalized growth,"S. cerevisiae deletion strains, locus YDR388W, active compounds read low",0.994
same,normalized growth,"S. cerevisiae deletion strains, locus YDR502C, strain sam2, active compounds read low",1
same,normalized growth,[5],1.01
same,normalized growth,"S. cerevisiae deletion strains, locus YER110C, active compounds read low",0.996
same,normalized growth,"S. cerevisiae deletion strains, locus YER155C, strain BEM2, active compounds read low",1.01
same,normalized growth,"S. cerevisiae deletion strains, locus YER167W, strain BCK2, active compounds read low",1.02
same,normalized growth,"S. cerevisiae deletion strains, locus YGL078C, strain dbp3, active compounds read low",0.991
same,normalized growth,"S. cerevisiae deletion strains, locus YGL086W, strain mad1, active compounds read low",1
same,normalized growth,"S. cerevisiae deletion strains, locus YGL248W, strain PDE1, active compounds read low",1
same,normalized growth,[6],1.02
same,normalized growth,"S. cerevisiae deletion strains, locus YGR135W, strain pre9, active compounds read low",1
same,normalized growth,"S. cerevisiae deletion strains, locus YGR229C, strain SMI1, active compounds read low",1.01
same,normalized growth,"S. cerevisiae deletion strains, locus YGR252W, strain gcn5, active compounds read low",0.963
same,normalized growth,[7],1.01
same,normalized growth,"S. cerevisiae deletion strains, locus YHR079C, strain IRE1 (second series), active compounds read low",0.991
same,normalized growth,"S. cerevisiae deletion strains, locus YHR094C, strain hxt1, active compounds read low",0.998
same,normalized growth,"S. cerevisiae deletion strains, locus YHR129C, strain ARP1, active compounds read low",0.999
same,normalized growth,"S. cerevisiae deletion strains, locus YHR200W, strain rpn10, active compounds read low",1
same,normalized growth,"S. cerevisiae deletion strains, locus YIL066C, strain RNR3, active compounds read low",1.01
same,normalized growth,"S. cerevisiae deletion strains, locus YIL073C, strain SPO22, active compounds read low",1
same,normalized growth,"S. cerevisiae deletion strains, locus YIL125W, strain kgd1, active compounds read low",1.01
same,normalized growth,"S. cerevisiae deletion strains, locus YIR030C, strain dcg1, active compounds read low",0.998
same,normalized growth,"S. cerevisiae deletion strains, locus YJL095W, strain BCK1, active compounds read low",0.989
same,normalized growth,"S. cerevisiae deletion strains, locus YJL134W, strain LCB3, active compounds read low",1.01
same,normalized growth,"S. cerevisiae deletion strains, locus YJL168C, strain set2, active compounds read low",0.994
same,normalized growth,"S. cerevisiae deletion strains, locus YJL187C, strain SWE1 (second series), active compounds read low",1
same,normalized growth,[8],1
same,normalized growth,[9],1.02
same,normalized growth,"S. cerevisiae deletion strains, locus YKL009W, strain mrt4, active compounds read low",0.998
same,normalized growth,"S. cerevisiae deletion strains, locus YKL068W, active compounds read low",0.999
same,normalized growth,"S. cerevisiae deletion strains, locus YKL085W, strain MDH1 (second series), active compounds read low",0.996
same,normalized growth,"S. cerevisiae deletion strains, locus YKL085W, strain MDH1, active compounds read low",0.996
same,normalized growth,"S. cerevisiae deletion strains, locus YKL190W, strain CNB1, active compounds read low",1.01
same,normalized growth,"S. cerevisiae deletion strains, locus YKR001C, strain vps1, active compounds read low",0.993
same,normalized growth,[10],0.996
same,normalized growth,"S. cerevisiae deletion strains, locus YLR058C, strain SHM2, active compounds read low",1
same,normalized growth,"S. cerevisiae deletion strains, locus YLR102C, strain apc9, active compounds read low",0.996
same,normalized growth,[11],0.984
same,normalized growth,"S. cerevisiae deletion strains, locus YLR268W, strain sec22, active compounds read low",1
same,normalized growth,"S. cerevisiae deletion strains, locus YLR330W, strain CHS5, active compounds read low",1.01
same,normalized growth,"S. cerevisiae deletion strains, locus YLR342W, strain FKS1 (second series), active compounds read low",1.02
same,normalized growth,"S. cerevisiae deletion strains, locus YLR371W, strain rom2, active compounds read low",1
same,normalized growth,"S. cerevisiae deletion strains, locus YLR418C, strain cdc73, active compounds read low",0.982
same,normalized growth,"S. cerevisiae deletion strains, locus YML016C, strain PPZ1, active compounds read low",1.01
same,normalized growth,"S. cerevisiae deletion strains, locus YML032C, strain rad52, active compounds read low",1.01
same,normalized growth,"S. cerevisiae deletion strains, locus YML124C, strain tub3, active compounds read low",0.998
same,normalized growth,"S. cerevisiae deletion strains, locus YMR078C, strain ctf18, active compounds read low",0.994
same,normalized growth,"S. cerevisiae deletion strains, locus YMR223W, strain ubp8, active compounds read low",1
same,normalized growth,[12],1.03
same,normalized growth,[13],0.997
same,normalized growth,"S. cerevisiae deletion strains, locus YNL067W, strain RPL9B, active compounds read low",1.01
same,normalized growth,[14],1.01
same,normalized growth,[15],1.01
same,normalized growth,"S. cerevisiae deletion strains, locus YNL233W, strain BNI4, active compounds read low",1
same,normalized growth,"S. cerevisiae deletion strains, locus YNL250W, strain rad50, active compounds read low",0.999
same,normalized growth,"S. cerevisiae deletion strains, locus YNL271C, strain bni1, active compounds read low",0.995
same,normalized growth,"S. cerevisiae deletion strains, locus YNL298W, strain CLA4, active compounds read low",0.985
same,normalized growth,"S. cerevisiae deletion strains, locus YNL307C, strain MCK1, active compounds read low",0.997
same,normalized growth,[16],1.01
same,normalized growth,"S. cerevisiae deletion strains, locus YNR052C, strain pop2, active compounds read low",1
same,normalized growth,[17],0.943
same,normalized growth,"S. cerevisiae deletion strains, locus YOL012C, strain htz1",1.03
same,normalized growth,"S. cerevisiae deletion strains, locus YOL147C, strain pex11, active compounds read low",1
same,normalized growth,"S. cerevisiae deletion strains, locus YOR061W, strain CKA2, active compounds read low",1
same,normalized growth,"S. cerevisiae deletion strains, locus YOR069W, strain VPS5, active compounds read low",1.01
same,normalized growth,"S. cerevisiae deletion strains, locus YOR136W, strain idh2, active compounds read low",1
same,normalized growth,"S. cerevisiae deletion strains, locus YOR144C, strain elg1, active compounds read low",0.996
same,normalized growth,"S. cerevisiae deletion strains, locus YOR184W, strain ser1, active compounds read low",1.01
same,normalized growth,"S. cerevisiae deletion strains, locus YOR316C, strain cot1, active compounds read low",1
same,normalized growth,[18],1.03
same,normalized growth,[19],1
same,normalized growth,"S. cerevisiae deletion strains, locus YPR119W, strain clb2, active compounds read low",0.988
same,normalized growth,"S. cerevisiae deletion strains, locus YPR141C, strain kar3, active compounds read low",0.997
same,normalized growth,"S. cerevisiae deletion strains, locus YPR163C, strain tif3, active compounds read low",0.998
same,normalized growth,"S. cerevisiae deletion strains, locus YPR167C, strain met16, active compounds read low",1
same,normalized growth,"S. cerevisiae deletion strains, strain wtn01, active compounds read low",1
same,normalized growth,[20],1.04
O=C1Nc2ccc(I)cc2/C1=C/c1cc(Br)c(O)c(Br)c1,normalized growth,[21],0.966
same,normalized growth,[22],0.995
same,normalized growth,[4],0.953
same,normalized growth,[23],0.942
same,normalized growth,[24],1.01
same,normalized growth,[6],0.919
same,normalized growth,[9],0.979
same,normalized growth,[12],0.991
same,normalized growth,[15],0.666 (active)
same,normalized growth,[25],0.922
same,normalized growth,[26],0.97
same,normalized growth,[27],0.993
same,normalized growth,[28],0.665 (active)
COc1ccc(C=C2C(=O)NC(=S)NC2=O)cc1Br,normalized growth,[1],1.02
same,normalized growth,[2],1.03
same,normalized growth,[3],1
same,normalized growth,[4],0.946
same,normalized growth,[5],0.992
same,normalized growth,[6],0.995
same,normalized growth,[7],1.01
same,normalized growth,"S. cerevisiae deletion strains, locus YHR087W, strain rtc3, active compounds read low",0.984
same,normalized growth,[8],0.998
same,normalized growth,[9],1
same,normalized growth,[10],1.07
same,normalized growth,"S. cerevisiae deletion strains, locus YLR058C, strain SHM2 (second series), active compounds read low",1
same,normalized growth,"S. cerevisiae deletion strains, locus YLR085C, strain ARP6, active compounds read low",1.01
same,normalized growth,[11],1.06
same,normalized growth,"S. cerevisiae deletion strains, locus YML094W, strain GIM5, active compounds read low",1
same,normalized growth,"S. cerevisiae deletion strains, locus YMR219W, strain ESC1, active compounds read low",1.01
same,normalized growth,[12],0.928
same,normalized growth,[14],1
same,normalized growth,[15],0.965
same,normalized growth,"S. cerevisiae deletion strains, locus YNL298W, strain CLA4 (second series), active compounds read low",1
same,normalized growth,[16],1.01
same,normalized growth,"S. cerevisiae deletion strains, locus YNR030W, strain Alg12, active compounds read low",0.997
same,normalized growth,[17],1.01
same,normalized growth,[18],0.884
same,normalized growth,[19],1.02
same,normalized growth,"S. cerevisiae deletion strains, locus YPR135W, strain CTF4, active compounds read low",0.968
same,normalized growth,[20],1.01
CCO/C([O-])=N/c1c[n+](N2CCOCC2)no1,normalized growth,[21],0.99
same,normalized growth,[22],0.99
same,normalized growth,[23],1.02
same,normalized growth,[24],1
same,normalized growth,[12],0.98
same,normalized growth,[13],0.996
same,normalized growth,[14],1.01
same,normalized growth,[25],1
same,normalized growth,[26],0.984
same,normalized growth,[27],1.01
same,normalized growth,[28],0.995
same,normalized growth,[19],0.968
